Measurements taken from PubChem BioAssay (NCATS).
Where “and” joins values, the source holds several entries; their conditions need not be identical. Equal values may be shown once. Inconclusive results are not listed. A call without a number means that no potency is given here. Unmarked numbers belong to inactive results. Calls of active or inactive are those of the source. Unless noted, the call rests on the fitted dose curve; in most records, active means well fitted curve in the direction sought with a large enough effect; inconclusive means small, poorly fitted or top-dose-only effect, or another doubt; inactive means no such curve, though single readings can be large; an effect the other way counts as inactive or inconclusive.

Assays:
[1] = target: Cellular tumor antigen p53 (Homo sapiens) (UniProt P04637); experiment: Primary qHTS for small molecule compounds that upregulate eGFP-tagged delta133p53alpha (in N-terminal) cells. (AID 2060322); details: NCI-H358 eGFP-delta133p53alpha fluorescence, 24 h; activation: stronger effect = higher value;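 further: cells pre-induced with doxycycline then dosed without doxycycline; series mostly up to about 56 µM; nearly all actives have a fitted effect of over 75% in size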
Chain of Cellular tumor antigen p53 (Homo sapiens) (P04637 whole entry, looked up): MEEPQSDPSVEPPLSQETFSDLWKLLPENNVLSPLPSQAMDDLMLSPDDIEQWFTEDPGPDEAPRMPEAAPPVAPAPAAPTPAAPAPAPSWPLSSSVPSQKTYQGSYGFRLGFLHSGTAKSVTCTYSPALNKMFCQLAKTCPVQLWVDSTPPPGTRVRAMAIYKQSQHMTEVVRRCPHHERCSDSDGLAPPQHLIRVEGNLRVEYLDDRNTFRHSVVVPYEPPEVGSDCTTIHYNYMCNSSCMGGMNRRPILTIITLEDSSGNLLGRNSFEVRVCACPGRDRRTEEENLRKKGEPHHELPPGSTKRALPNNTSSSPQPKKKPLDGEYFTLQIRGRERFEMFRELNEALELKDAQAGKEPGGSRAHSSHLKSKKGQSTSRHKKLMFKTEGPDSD
Summary of the method: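 NCI-H358 cells pre-induced 24 h with 10 ng/ml doxycycline for eGFP-delta133p53alpha, plated dox-free and exposed 24 h at 37C to titrated compounds. Fixed, Hoechst-stained; gated GFP peak intensity by laser scanning cytometry, normalized to DMSO (0%) and 57.5 uM 5-azacytidine (100%).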

[2] = target: Cellular tumor antigen p53 (Homo sapiens) (UniProt P04637); experiment: Primary qHTS for small molecule compounds that upregulate eGFP-tagged delta133p53alpha (in C-terminal) cells. (AID 2060324); further: potency means the concentration at half of the fitted maximal effect
Summary of the method: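 Readout: filtered GFP peak intensity of gated cells (laser scanning cytometer), normalized plate-wise to intraplate controls, DMSO wells = 0% activity. Cells: NCI-H358 D133p53a-eGFP, dox 100 ng/ml 24 h beforehand, then compound 24 h, 37 °C.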

[3] = target: Aldehyde dehydrogenase, mitochondrial (Homo sapiens) (UniProt P05091); experiment: qHTS for Inhibitors of the Aldehyde Dehydrogenase Family (ALDH2) Validation screens (AID 2061302; active means well fitted inhibition curve with a large enough effect; title and protocol of this record describe different tests; further: potency means the concentration at half of the fitted maximal effect)

Row | SMILES | activation [1] | Potency [2] | Potency [3]
1 | Oc1cc2c(cc1O)C(c1ccccc1)CNCC2 (stereo unspecified) | 5.86% | inactive | inactive
2 | O=C(O)COCCN1CCN(C(c2ccccc2)c2ccc(Cl)cc2)CC1 (stereo unspecified) | 0.565% and 21.7% and -7.29% | inactive | inactive
3 | Cc1cccc(C2CN(C)CCc3c2cc(O)c(O)c3Cl)c1 (stereo unspecified) | -49.3% | inactive | inactive
4 | CN1CCc2ccccc2Cc2[nH]c3ccccc3c2CC1 | -5.31% | 26.9 µM (active) | inactive
5 | CCNC(=O)[C@H]1O[C@@H](n2cnc3c(N)nc(NCCc4ccc(CCC(=O)O)cc4)nc32)[C@H](O)C1O (stereo partly specified) | -0.799% | inactive | inactive
6 | CC(C)(C)c1onc(OCP(=O)(O)O)c1CC(N)C(=O)O (stereo unspecified) | 5.95% | inactive | inactive
7 | C#CCN(C)CCCOc1ccc(Cl)cc1Cl | -2.51% and -6.18% | inactive | inactive
8 | Cc1cccc(/C=C/c2ccccc2)n1 | -2.77% | inactive | inactive
9 | NS(=O)(=O)c1cc2c(cc1Cl)NC(C1CC3C=CC1C3)NS2(=O)=O (stereo unspecified) | -1.69% and -18.7% | inactive | inactive
10 | CCCCCCCCCCCCCCCCCC(=O)OC(CC(=O)O)C[N+](C)(C)C (stereo unspecified) | -37.9% | inactive | inactive
11 | CCc1c(C)[nH]c2c1C(=O)C(CN1CCOCC1)CC2 (stereo unspecified) | 4.18% and -34.4% | inactive | inactive
12 | C#CCN(C)Cc1ccccc1 | 2.82% and -8.29% | inactive | inactive
13 | CN(C)CCCc1cc(C(=O)Nc2ccc(-c3ccncc3)cc2)ccc1O | -14.9% | inactive | inactive
14 | Clc1ccc(N2CCN(Cc3c[nH]c4ncccc34)CC2)cc1 | -17.7% | inactive | inactive
15 | Nc1ncnc2c1ncn2[C@@H]1O[C@H](COP(=O)(O)OP(=O)(O)OP(=O)(O)OP(=O)(O)OC[C@@H]2O[C@H](n3cnc4c(N)ncnc43)[C@@H](O)[C@H]2O)[C@@H](O)[C@H]1O | -42.2% | inactive | inactive
16 | CCCn1c(=O)c2[nH]c(-c3ccc(S(=O)(=O)O)cc3)nc2n(CCC)c1=O | -6.22% | inactive | inactive
17 | CC(O)C(O)[C@H]1CNc2nc(N)[nH]c(=O)c2N1 (stereo partly specified) | -13.4% | inactive | 8.91 µM (active)
18 | CCCCCC[C@@H]([C@@H](C)O)n1cnc2c(N)ncnc21 | -41.6% | inactive | inactive
19 | CN1C2CCC1CC(OC(=O)C(O)c1ccccc1)C2 (stereo unspecified) | 8.16% | inactive | inactive

Row | SMILES | activation [1] | Potency [2] | Potency [3]
20 | CN1CCN(CCCN2c3ccccc3Sc3ccc(Cl)cc32)CC1 | 23.2% and -10.9% and -6.59% | inactive | inactive
21 | CCCCCCCCCC[Si](C)(C)CCC(=O)NC(Cc1ccc(C)cc1)c1ccccc1 (stereo unspecified) | -9.05% | inactive | inactive
22 | Cc1cccc(C#Cc2ccccc2)n1 | -6.63% and 22.8% | inactive | inactive
23 | NC(Cc1cccc(-c2ccccc2CP(=O)(O)O)c1)C(=O)O (stereo unspecified) | 5.19% | inactive | inactive
24 | C[C@](Cc1ccc(O)c(O)c1)(NN)C(=O)O | -15.4% | inactive | inactive
25 | O=C(O)Cc1c[nH]c2ccc(O)cc12 | 8.12% | inactive | inactive
26 | COc1ccccc1CNCCCCCCNCCCCCCCCNCCCCCCNCc1ccccc1OC | -23.6% | inactive | inactive
27 | Cc1cc2c(cc1Cl)N(C(=O)Nc1ccnc3ccccc13)CC2 | 4.1% | inactive | inactive
28 | Nc1c(S(=O)(=O)O)cc(Nc2ccc(Nc3nc(Cl)nc(Nc4ccc(S(=O)(=O)O)cc4)n3)c(S(=O)(=O)O)c2)c2c1C(=O)c1ccccc1C2=O | -2.44% | inactive | inactive
29 | COCCOc1cc2ncnc(Cl)c2cc1OCCOC | -22.2% | inactive | inactive
30 | CC(=O)NCCc1c[nH]c2ccc(O)cc12 | 10.8% | inactive | inactive
31 | N[C@@H](CS(=O)O)C(=O)O | -27.4% | inactive | inactive
32 | COc1ccc(CCN(C)CCc2ccc(OC)c(OC)c2)cc1OC | -16.8% | inactive | inactive
33 | COC(=O)[C@H]1[C@H]2C[C@H]3c4[nH]c5ccccc5c4CCN3C[C@H]2CC[C@@H]1O | -1.08% | inactive | inactive
34 | CC(CN1c2ccccc2Sc2ccccc21)N(C)C (stereo unspecified) | -20.9% and -2.49% | inactive | inactive
35 | CC(C)COC(=O)OCN1C(=O)CN(CCN2CC(=O)N(COC(=O)OCC(C)C)C(=O)C2)CC1=O | -13.5% | inactive | inactive
36 | Nc1ncnc2c1ncn2C1CCCC1 | -5.11% | inactive | inactive
37 | O=C(CCCN1CCC(O)(c2cccc(C(F)(F)F)c2)CC1)c1ccc(F)cc1 | 13.4% and 14.3% | inactive | inactive
